Results on 3 compounds are retold here after PubChem BioAssay (NCATS).

Records with an inconclusive call do not appear. Calls of active or inactive are those of the source. Unless noted, calls follow the shape of the dose curve; as a rule, active = well fitted curve in the direction sought with a large enough effect; inconclusive = small, poorly fitted or top-dose-only effect, or another doubt; inactive = no such curve, though single readings can be large; an effect the other way counts as inactive or inconclusive.

Test [1] has as its target Calcium and integrin-binding protein 1 (Homo sapiens) (UniProt Q99828). The test can be described thus: Primary qHTS for Identification of Calcium Integrin Binding Protein 1 (CIB1) Competitor (AID 1508620).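 Also: GST tagged CIB1 binding a fluorescein labelled alphaIIb integrin peptide tracer; top concentration of the series differs between compounds; % is scaled to controls: 0 for no effect and ±100 for the full control effect.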 The procedure, abridged: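 Fluorescence polarization competition: CIB1-GST (1 uM final) preincubated with compound 15 min at room temperature, then FITC-labeled alphaIIb peptide (100 nM final) added for another 15 min. Polarization read at Ex 480/Em 540.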

The target of test [2] is N-terminal Xaa-Pro-Lys N-methyltransferase 1 (Homo sapiens) (UniProt Q9BV86). The test can be described thus: Confirmatory qHTS for Inhibitors of N-terminal methyltransferase 1 (NTMT1): MTaseGlo Assay (AID 1645874). Also: potency is read from the fitted curve at half-maximal effect; nearly all actives have a fitted effect of over 65% in size. Put shortly:
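Enzyme mix (125 nM NTMT1, 100 uM SAM) + compound, 15 min RT; + 1 uM SPKRIA, 30 min RT, dark; MTase-Glo reagent 30 min, detection solution 30 min; luminescence. % inhibition vs no-enzyme/DMSO controls, 4-parameter Hill fit.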

For test [3], the target named is Lysosomal acid glucosylceramidase (Homo sapiens) (UniProt P04062). The test can be described thus: Glucocerebrosidase-p2 (AID 348; in the data active = potency below about 10 µM; also: potency is read from the fitted curve at half-maximal effect). Conditions: purified GBA, blue fluorogenic substrate, 40 min. Put shortly: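 Normal human glucocerebrosidase (0.2 nM) with blue fluorogenic substrate (80 uM final) in citrate/phosphate pH 5.9 with 10mM sodium taurocholate, 0.01% tween-20; 40 min RT, NaOH/glycine stop; fluorescence Ex 365/Em 440; AC50 from a titration from 0.6 nM upwards.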

Test [4] can be described thus: AP1 Signaling Pathway (AID 357; active = well fitted curve in either direction with a large enough effect, not every such curve was filed as active;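 also: ME-180 reporter cells stimulated with EGF at its EC50 level; % is scaled to controls: 0 for no effect and ±100 for the full control effect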). Conditions: ME-180 AP-1-bla reporter, EGF-induced, beta-lactamase ratio, 5 h; at 7.69 µM (top of the series) unless noted. Put shortly: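 Titration-series screen for positive or negative modulators of EC50 EGF-induced signaling in ME-180 cells carrying an AP-1-driven beta-lactamase reporter. After 5 hours at 37 degrees Celsius, CCF4 460nm/530nm emission ratio gave %Activity; AC50 values derived.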

For test [5], the target named is Cytochrome P450 1A2 (Homo sapiens) (UniProt P05177). The test can be described thus: p450-cyp1a2 (AID 410; calls by dose curve; also: potency is read from the fitted curve at half-maximal effect). The procedure, abridged:
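Read-out is luminescence from luciferin produced by CYP1A2 demethylation of Luciferin-ME (100uM, at Km). Detection reagent stopped the 60 min NADPH-dependent reaction; signals were normalized to 57 uM furafylline.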

The nature of test [6]: NFAT Signaling Pathway (AID 444; active = well fitted curve in either direction with a large enough effect, not every such curve was filed as active;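 also: carbachol stimulus at about its EC50 of 1 µM final; % is scaled to controls: 0 for no effect and ±100 for the full control effect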). Conditions: Jurkat NFAT-bla M1, carbachol, beta-lactamase ratio, 5 h; at 7.69 µM (top of the series) unless noted. Put shortly: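 Jurkat cells carrying an NFAT-driven β-lactamase reporter and co-transfected muscarinic M1 receptor were treated with compound plus carbachol (1 uM final, an EC50 level) for 5 h at 37 °C. CCF4 loading followed for 1 h at RT; 460/530 nm ratio gave %activity.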

A short description of test [7]: Stat Signaling Pathway (AID 446; active = well fitted curve in either direction with a large enough effect, not every such curve was filed as active;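 also: ME-180 cervical cancer cells given 40 pM IL-6 alongside compound; SIE-controlled beta-lactamase reporter measured as 460/530 nm FRET emission ratio; % is scaled to controls: 0 for no effect and ±100 for the full control effect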). Conditions: ME-180 (cervical carcinoma) SIE beta-lactamase reporter, IL-6 stimulated, 5 h; at 7.69 µM (top of the series) unless noted. The procedure, abridged: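 Emission at 460 and 530 nm (excitation 405 nm) reports SIE-controlled beta-lactamase in ME-180 cells. Cells received compound with 40 pM IL-6 for 5 hrs at 37 C; data scaled between 300 pM IL-6 and 125 nM JAK-inhibitor controls.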

The target in test [8] is Glucocorticoid receptor (Homo sapiens) (UniProt P04150). Kind of test: GR-GFP Redistribution (AID 450;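 active = compounds whose dose series gives a full or clear partial fitted curve of increased nuclear translocation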; also: potency is read from the fitted curve at half-maximal effect). Conditions: U2OS GR-GFP nuclear translocation, laser cytometry, 2 h.
Test [9] shares this target. The test can be described thus: GR-EFC Redistribution (AID 451; calls by dose curve; also: potency is read from the fitted curve at half-maximal effect). Conditions: CHO-K1 GR-EFC translocation, beta-gal luminescence, 2 h. The procedure, abridged:
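CHO-K1 cells stably expressing nuclear-localized β-gal enzyme acceptor and GR fused C-terminally to the enzyme donor fragment; ligand-driven nuclear translocation restores β-gal by complementation. Compounds titrated up to 46 uM final, 2 h at 37 °C; luminescence read.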

For test [10], the target named is Mitogen-activated protein kinase 10 (Mus musculus) (UniProt Q61831). The test can be described thus: JNK3 AlphaScreen Assay (AID 530; active = well fitted curve in either direction with a large enough effect, not every such curve was filed as active). The procedure, abridged:
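Biotinylated GST-cJun(1-79) served as substrate for JNK3 in HepG2 lysates stimulated with IL-1beta and TNF-alpha. ATP was 10 uM final, pH 7.6. Ser73 phosphorylation was quantified by AlphaScreen (680 nm excitation).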

The target in test [11] is 3',5'-cyclic-AMP phosphodiesterase 4B (Homo sapiens) (UniProt Q07343). The test can be described thus: qHTS Assay for Inhibitors of PDE-IV (AID 607; active = well fitted activation curve with a large enough effect in the main read-out, with a control signal flat, not every such curve was filed as active; also: % of control where 0% means no effect). The procedure, abridged:
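The readout is membrane depolarisation from a cAMP-sensing CNG channel, detected with a potential dye at ex 535/em 590. Cells were HEK293-derived (endogenous PDE-IV) at 1000 cells/well, titrated up to 22.9 uM final.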

The target in test [12] is Cytochrome P450 3A4 (Homo sapiens) (UniProt P08684). Kind of test: qHTS Assay for Activators of Cytochrome P450 3A4 (AID 885). Also: nearly all actives have a fitted effect of over 65% in size. The procedure, abridged:
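Activators are scored by enhanced luminescence from CYP3A4 conversion of luciferin-PPXE (25uM, equal to KM) to luciferin, after 60 min at RT with an NADPH-regenerating system.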

In test [13] the target is Cytochrome P450 2C19 (Homo sapiens) (UniProt P33261). Kind of test: qHTS Assay for Inhibitors and Substrates of Cytochrome P450 2C19 (AID 899). Also: potency is read from the fitted curve at half-maximal effect; nearly all actives have a fitted effect of over 60% in size. Put shortly:
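In 50mM KPO4, the reaction held 5nM enzyme and KM-level (10uM) Luciferin-H EGE; it ran 60 min at 37C after NADPH regeneration and a 10 min compound preincubation. Luminescence values were scaled to 57uM ketoconazole as complete inhibition.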

Test [14] in a line: qHTS Assay for Lipid Storage Modulators (AID 1519; calls by dose curve). The note with it: Drosophila S3 cells, BODIPY lipid droplet/cell ratio, laser cytometry, cells loaded with oleic acid. Put shortly: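 Cells seeded at 5,000 per well were treated with compounds over a concentration series and loaded with oleic acid (400 uM, as added). Lipid droplet fluorescence (488 nm excitation, 500-530 nm channel) was read by laser-scanning cytometry and normalized to 20 uM Triacsin C.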

In test [15] the target is Dual specificity protein kinase CLK4 (Homo sapiens) (UniProt Q9HAZ1). The test can be described thus: qHTS Assay for Inhibitors of CDC-like Kinase 4 (ADP-FP Assay) (AID 1795). Also: potency is read from the fitted curve at half-maximal effect; nearly all actives have a fitted effect of over 60% in size. Put shortly: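 Kinase activity was measured as ADP production using Transcreener orange tracer (4 nM) and ADP antibody (1 ug/mL) fluorescence polarization, with ADP calculated from a calibration curve. The 1 h reaction contained 6.25 nM Clk4, 1 uM ATP and 100 uM RS peptide at pH 7.5 with Mg2+.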

The target of test [16] is Ubiquitin carboxyl-terminal hydrolase 1 (Homo sapiens) (UniProt O94782). The test can be described thus: Inhibitors of USP1/UAF1: Pilot qHTS (AID 504865).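 Also: rhodamine fluorescence freed from ubiquitin-rhodamine substrate followed over time; top concentration of the series differs between compounds; % is scaled to controls: 0 for no effect and ±100 for the full control effect; nearly all actives have a fitted effect of over 35% in size.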 The procedure, abridged: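 Deubiquitinase activity followed as kinetic rhodamine fluorescence release from 150 nM Ub-Rho. 1 nM USP1/UAF1 with compound, after 15 min room-temperature preincubation, in HEPES pH 7.8 buffer containing TCEP, EDTA, BSA and Tween-20.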

Test [17] can be described thus: Primary qHTS for small molecule stabilizers of the endoplasmic reticulum resident proteome: Secreted ER Calcium Modulated Protein (SERCaMP) assay (AID 1508630). Also: % is scaled to controls: 0 for no effect and ±100 for the full control effect. Put shortly: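 The SH-SY5Y reporter protocol was run at 3 concentrations up to 38.3 uM (primary) or 11 concentrations (follow-up): 16 h compound, 100 nM thapsigargin for 4 h, then extracellular luciferase luminescence.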

In test [18] the target is Rap guanine nucleotide exchange factor 3 (Homo sapiens) (UniProt O95398). Kind of test: Confirmatory qHTS for antagonist of cAMP-regulated guanine nucleotide exchange factor 3 (EPAC1) (AID 1645880).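 Also: plate controls were DMSO only for no effect and full effect of the ATA control for full effect; nearly all actives have a fitted effect of over 55% in size.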 Put shortly: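 Released BODIPY-GDP fluoresces less than Rap1-bound BODIPY-GDP; the signal is followed at 480/540 nm at 5-min intervals over 30 min, after 5 min at room temperature. Reactions contain 100 nM EPAC1, 250 nM RAP1B-BODIPY-GDP and 50 uM GDP; results are normalized to ATA and DMSO.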

For test [19] the target is unchanged. The test can be described thus: Confirmatory qHTS for agonist of cAMP-regulated guanine nucleotide exchange factor 3 (EPAC1) (AID 1645881).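 Also: EPAC1 catalysed release of BODIPY-GDP from Rap1B seen as fluorescence loss; 100% = effect of cAMP agonist control; nearly all actives have a fitted effect of over 75% in size.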
Test [20] addresses Rap guanine nucleotide exchange factor 4 (Homo sapiens) (UniProt Q8WZA2). Kind of test: Confirmatory qHTS for agonist of cAMP-regulated guanine nucleotide exchange factor 4 (EPAC2) (AID 1645884).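 Also: nucleotide exchange releases bodipy-GDP from Rap1 and this lowers its fluorescence; % is scaled to controls: 0 for no effect and ±100 for the full control effect; nearly all actives have a fitted effect of over 65% in size.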
Test [21] has the same target. The test can be described thus: Confirmatory qHTS for antagonist of cAMP-regulated guanine nucleotide exchange factor 4 (EPAC2) (AID 1645885). Also: % is scaled to controls: 0 for no effect and ±100 for the full control effect; nearly all actives have a fitted effect of over 25% in size.
For test [22], the target named is Rap guanine nucleotide exchange factor 3 (Homo sapiens) (UniProt O95398). The test can be described thus: Counterscreen qHTS for antagonist of cAMP-regulated guanine nucleotide exchange factor 3 (EPAC1) (AID 1645888). Also: % of control where 0% means no effect. The procedure, abridged:
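Measured: fluorescence of BODIPY-GDP bound to Rap1B, which falls as exchange proceeds. Conditions include 50 uM competing GDP, 5 and 30 min reads, and a later cAMP challenge for antagonist detection.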

In test [23] the target is Dual specificity protein kinase CLK4 (Homo sapiens) (UniProt Q9HAZ1). Kind of test: qHTS Assay for Inhibitors of CDC-like Kinase 4 (Kinase-Glo Assay) (AID 1770). Also: potency is read from the fitted curve at half-maximal effect; nearly all actives have a fitted effect of over 65% in size. Put shortly:
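Luminescent ATP-depletion read-out (Kinase-Glo) after 4.5 h room-temperature reaction of Clk4 (25 nM final) with RS peptide (100 uM) and ATP (1 uM), pH 7.5 Tris buffer with MgCl2 and DTT.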

For test [24] the target is unchanged. The test can be described thus: qHTS Assay for Inhibitors of CDC-like Kinase 4 (ADP-Glo Assay) (AID 1771). Also: potency is read from the fitted curve at half-maximal effect; nearly all actives have a fitted effect of over 70% in size. Put shortly: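 In this ADP-Glo format, 1 uM ATP and 100 uM RS peptide served as substrates for 25 nM Clk4 in Mg2+/EGTA/DTT/Triton buffer; reactions ran 1 hr at room temperature before luminescent ADP quantification.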

Chain of Dual specificity protein kinase CLK4 (Homo sapiens) (Q9HAZ1 whole entry, looked up): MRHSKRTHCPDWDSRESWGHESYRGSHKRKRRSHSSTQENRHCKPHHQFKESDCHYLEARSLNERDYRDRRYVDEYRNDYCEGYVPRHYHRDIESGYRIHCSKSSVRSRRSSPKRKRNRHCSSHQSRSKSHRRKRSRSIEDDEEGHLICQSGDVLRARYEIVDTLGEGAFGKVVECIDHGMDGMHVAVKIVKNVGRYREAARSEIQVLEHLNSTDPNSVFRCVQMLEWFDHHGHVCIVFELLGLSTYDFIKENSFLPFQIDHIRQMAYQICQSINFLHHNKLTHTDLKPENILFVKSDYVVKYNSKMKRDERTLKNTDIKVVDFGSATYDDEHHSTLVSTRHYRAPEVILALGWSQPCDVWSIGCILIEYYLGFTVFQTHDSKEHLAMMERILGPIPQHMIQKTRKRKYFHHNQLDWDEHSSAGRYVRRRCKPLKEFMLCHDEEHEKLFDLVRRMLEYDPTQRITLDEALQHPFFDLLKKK
Chain of Calcium and integrin-binding protein 1 (Homo sapiens) (Q99828 whole entry, looked up): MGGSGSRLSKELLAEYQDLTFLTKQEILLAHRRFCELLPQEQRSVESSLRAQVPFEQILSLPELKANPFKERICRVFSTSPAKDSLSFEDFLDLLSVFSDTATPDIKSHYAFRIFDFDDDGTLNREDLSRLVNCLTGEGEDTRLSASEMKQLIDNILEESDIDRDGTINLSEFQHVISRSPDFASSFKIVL
Chain of Rap guanine nucleotide exchange factor 4 (Homo sapiens) (Q8WZA2 whole entry, looked up): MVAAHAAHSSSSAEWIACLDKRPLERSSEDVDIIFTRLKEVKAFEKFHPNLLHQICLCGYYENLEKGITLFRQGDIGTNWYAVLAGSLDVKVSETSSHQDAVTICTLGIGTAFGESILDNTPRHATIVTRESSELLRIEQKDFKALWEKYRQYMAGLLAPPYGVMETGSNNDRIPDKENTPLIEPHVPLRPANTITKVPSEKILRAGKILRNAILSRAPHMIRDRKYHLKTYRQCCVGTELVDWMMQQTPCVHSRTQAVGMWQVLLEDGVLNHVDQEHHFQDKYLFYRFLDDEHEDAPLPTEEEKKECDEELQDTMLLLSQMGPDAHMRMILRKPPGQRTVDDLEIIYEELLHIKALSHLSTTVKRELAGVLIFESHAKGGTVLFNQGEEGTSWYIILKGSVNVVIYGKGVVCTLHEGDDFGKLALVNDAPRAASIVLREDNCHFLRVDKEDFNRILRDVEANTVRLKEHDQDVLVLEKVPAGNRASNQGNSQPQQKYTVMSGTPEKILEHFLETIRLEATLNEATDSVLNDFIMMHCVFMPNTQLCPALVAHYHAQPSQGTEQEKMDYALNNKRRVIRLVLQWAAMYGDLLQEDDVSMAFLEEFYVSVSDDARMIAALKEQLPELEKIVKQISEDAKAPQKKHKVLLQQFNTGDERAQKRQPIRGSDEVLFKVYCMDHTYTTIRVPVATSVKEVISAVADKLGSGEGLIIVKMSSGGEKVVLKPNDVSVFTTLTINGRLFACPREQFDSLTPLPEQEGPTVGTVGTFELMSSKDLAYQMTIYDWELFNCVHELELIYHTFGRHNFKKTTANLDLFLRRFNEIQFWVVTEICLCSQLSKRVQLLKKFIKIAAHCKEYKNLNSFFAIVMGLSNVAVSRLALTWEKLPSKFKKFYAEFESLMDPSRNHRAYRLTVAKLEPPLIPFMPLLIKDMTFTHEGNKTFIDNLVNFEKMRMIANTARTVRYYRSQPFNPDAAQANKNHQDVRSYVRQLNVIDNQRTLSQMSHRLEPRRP
Chain of Glucocorticoid receptor (Homo sapiens) (P04150 whole entry, looked up): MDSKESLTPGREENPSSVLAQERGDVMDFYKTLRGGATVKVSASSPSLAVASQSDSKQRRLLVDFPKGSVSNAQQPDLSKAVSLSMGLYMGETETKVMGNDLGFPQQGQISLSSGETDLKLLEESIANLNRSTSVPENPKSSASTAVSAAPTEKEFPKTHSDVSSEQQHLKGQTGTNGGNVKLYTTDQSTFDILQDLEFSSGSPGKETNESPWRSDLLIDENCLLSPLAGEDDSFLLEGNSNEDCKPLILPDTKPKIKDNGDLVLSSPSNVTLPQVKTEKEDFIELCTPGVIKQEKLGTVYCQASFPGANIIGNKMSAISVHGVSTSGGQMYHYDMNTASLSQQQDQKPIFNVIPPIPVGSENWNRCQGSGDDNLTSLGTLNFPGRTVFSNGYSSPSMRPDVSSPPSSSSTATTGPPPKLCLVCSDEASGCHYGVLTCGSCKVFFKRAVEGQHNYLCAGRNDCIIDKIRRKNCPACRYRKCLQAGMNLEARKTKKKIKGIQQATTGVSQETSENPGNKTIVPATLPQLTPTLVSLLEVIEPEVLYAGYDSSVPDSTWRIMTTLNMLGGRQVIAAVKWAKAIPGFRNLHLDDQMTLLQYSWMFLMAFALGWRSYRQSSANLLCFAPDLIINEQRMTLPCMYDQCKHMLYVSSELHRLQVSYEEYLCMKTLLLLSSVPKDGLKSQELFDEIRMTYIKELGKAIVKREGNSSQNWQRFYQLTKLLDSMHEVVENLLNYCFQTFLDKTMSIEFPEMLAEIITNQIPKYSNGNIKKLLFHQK
Chain of Rap guanine nucleotide exchange factor 3 (Homo sapiens) (O95398 whole entry, looked up): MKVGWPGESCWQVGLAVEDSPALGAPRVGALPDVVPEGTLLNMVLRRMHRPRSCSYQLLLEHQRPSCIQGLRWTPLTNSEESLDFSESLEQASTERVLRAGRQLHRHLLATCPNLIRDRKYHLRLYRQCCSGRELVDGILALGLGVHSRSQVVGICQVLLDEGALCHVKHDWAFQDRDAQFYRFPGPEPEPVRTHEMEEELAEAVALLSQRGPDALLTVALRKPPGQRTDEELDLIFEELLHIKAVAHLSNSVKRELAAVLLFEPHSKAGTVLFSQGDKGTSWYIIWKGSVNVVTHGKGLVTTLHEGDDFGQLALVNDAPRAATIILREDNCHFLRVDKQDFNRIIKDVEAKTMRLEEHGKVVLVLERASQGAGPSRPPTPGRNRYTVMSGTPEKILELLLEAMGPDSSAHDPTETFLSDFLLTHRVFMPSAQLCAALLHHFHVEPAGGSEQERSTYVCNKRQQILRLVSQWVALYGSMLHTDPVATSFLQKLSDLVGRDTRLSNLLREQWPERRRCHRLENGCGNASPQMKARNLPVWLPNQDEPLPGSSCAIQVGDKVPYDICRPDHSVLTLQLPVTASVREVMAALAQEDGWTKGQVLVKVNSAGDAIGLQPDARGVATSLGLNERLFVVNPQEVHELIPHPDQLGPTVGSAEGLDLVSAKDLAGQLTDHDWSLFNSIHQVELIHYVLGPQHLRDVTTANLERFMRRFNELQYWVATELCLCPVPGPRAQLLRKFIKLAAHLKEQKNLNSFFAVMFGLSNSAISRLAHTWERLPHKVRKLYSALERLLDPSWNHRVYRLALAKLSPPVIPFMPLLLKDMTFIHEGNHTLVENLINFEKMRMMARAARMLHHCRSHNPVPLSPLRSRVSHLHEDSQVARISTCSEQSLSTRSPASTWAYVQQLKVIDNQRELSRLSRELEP
Chain of Cytochrome P450 3A4 (Homo sapiens) (P08684 whole entry, looked up): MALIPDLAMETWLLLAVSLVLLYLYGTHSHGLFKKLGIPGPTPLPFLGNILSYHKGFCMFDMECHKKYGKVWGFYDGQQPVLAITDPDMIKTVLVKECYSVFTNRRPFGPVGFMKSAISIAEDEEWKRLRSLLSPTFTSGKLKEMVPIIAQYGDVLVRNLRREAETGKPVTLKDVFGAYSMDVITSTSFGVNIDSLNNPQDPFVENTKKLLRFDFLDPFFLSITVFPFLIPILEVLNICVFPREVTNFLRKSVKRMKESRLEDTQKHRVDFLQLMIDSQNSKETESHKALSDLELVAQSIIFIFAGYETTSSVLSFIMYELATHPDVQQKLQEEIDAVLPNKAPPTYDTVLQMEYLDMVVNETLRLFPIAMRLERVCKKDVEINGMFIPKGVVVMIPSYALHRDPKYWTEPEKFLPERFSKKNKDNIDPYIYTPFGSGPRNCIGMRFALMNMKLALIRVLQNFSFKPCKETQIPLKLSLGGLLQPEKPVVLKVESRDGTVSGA
Chain of Cytochrome P450 1A2 (Homo sapiens) (P05177 whole entry, looked up): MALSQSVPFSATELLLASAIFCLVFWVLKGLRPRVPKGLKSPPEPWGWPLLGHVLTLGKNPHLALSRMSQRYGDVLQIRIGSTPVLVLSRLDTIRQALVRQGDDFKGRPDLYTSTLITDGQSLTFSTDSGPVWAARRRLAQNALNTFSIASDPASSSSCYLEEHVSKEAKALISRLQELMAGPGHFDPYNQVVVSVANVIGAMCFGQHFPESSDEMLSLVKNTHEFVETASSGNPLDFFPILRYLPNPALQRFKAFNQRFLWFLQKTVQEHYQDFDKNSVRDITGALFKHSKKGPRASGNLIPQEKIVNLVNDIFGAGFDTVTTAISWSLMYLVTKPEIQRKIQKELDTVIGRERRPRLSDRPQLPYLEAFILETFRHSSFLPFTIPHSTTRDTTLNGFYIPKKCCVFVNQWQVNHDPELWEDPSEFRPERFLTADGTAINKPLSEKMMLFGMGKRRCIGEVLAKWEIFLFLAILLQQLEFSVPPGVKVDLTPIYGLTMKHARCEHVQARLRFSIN
Chain of Lysosomal acid glucosylceramidase (Homo sapiens) (P04062 whole entry, looked up): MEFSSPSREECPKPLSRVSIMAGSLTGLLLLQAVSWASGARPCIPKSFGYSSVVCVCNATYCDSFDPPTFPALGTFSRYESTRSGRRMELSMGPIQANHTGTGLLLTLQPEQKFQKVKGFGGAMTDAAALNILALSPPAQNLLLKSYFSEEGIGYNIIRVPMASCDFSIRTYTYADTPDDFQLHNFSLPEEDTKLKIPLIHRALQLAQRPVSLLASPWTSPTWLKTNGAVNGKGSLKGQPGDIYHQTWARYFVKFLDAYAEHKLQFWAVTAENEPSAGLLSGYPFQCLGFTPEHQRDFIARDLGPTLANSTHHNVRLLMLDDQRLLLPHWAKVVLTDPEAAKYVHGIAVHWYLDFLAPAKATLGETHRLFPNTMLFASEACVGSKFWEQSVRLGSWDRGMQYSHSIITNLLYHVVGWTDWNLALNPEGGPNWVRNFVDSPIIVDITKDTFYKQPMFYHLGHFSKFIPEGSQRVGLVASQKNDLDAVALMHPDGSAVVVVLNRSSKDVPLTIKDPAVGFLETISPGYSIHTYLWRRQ

On to `COc1cc(Nc2nc(-c3ccncc3)nc3ccccc23)ccc1N1CCN(C)CC1`, for which the Potency entry in [1] is “inactive”. In [2], the Potency was 17 µM (active).

Turning to `COc1cccc(-c2ccc3ncnc(N(C)Cc4ccco4)c3c2)c1`, the Potency was > 11.4 µM (inactive) in test [3]; 1.26 µM (active) in test [5]; > 46 µM (inactive) in [8]; > 46 µM (inactive) in [9]; 2 µM (active) in [13]; 0.562 µM (active) in test [15]. Besides, the activity change, negative = inhibition in test [4] is -18.7% (inactive); in [6], -8.47% (inactive); in test [14] (at 57.5 µM (top of the series)) it was 1.9% (inactive); in [21], -12.8% [at 12.7 µM] (inactive). For the same compound, the activity, negative = inhibition in [7] is -14.9% (inactive). Moreover, the compound was classed as inactive in [10], in test [19] and in test [22]. Moreover, the Potency result in [11], in test [12], in [16], in test [1], in test [17] and in [18] was “inactive” in each case. Also, the values for the max response in [14] (measured here: cell count channel max response) and in [14] (measured here: lipid channel max response) were 8.44% and 7.63%, respectively. Moreover, the activation in test [20] is 8.39% [at 17.1 µM] (inactive).

For `CN(Cc1ccco1)c1ncnc2ccc(-c3ccoc3)cc12`, the Potency in test [3] is > 11.4 µM (inactive); in test [5], 2.51 µM (active); in [8], > 46 µM (inactive); in test [9] it was > 46 µM (inactive); in test [23], 0.112 µM (active); in test [24], 0.112 µM (active). The activity change, negative = inhibition in test [4] was -16.7% (inactive); in test [6], -26.3% (inactive). Also, the call in [10], in test [19] and in [20] was inactive. The Potency entry in [12], in test [16], in test [1], in test [17], in test [18] and in [21] was “inactive” in each case.
